Screens as filed in PubChem BioAssay.
Shown are actives, neighbours in structure and some others; about 12% of the full set was active somewhere.
Pf growth 48h: Primary qHTS for delayed death inhibitors of the malarial parasite plastid, 48 hour incubation. Potency, µM (highest dose often 28.7 µM), most hits filed as inhibitors. P. falciparum luciferase growth in erythrocytes, 48 h. 5.9% of 310,000 active
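A one-generation exposure of luciferase-tagged malaria parasites in RPMI 1640/Albumax erythrocyte culture, 37 C and 5% CO2. Inhibition is inferred from decreased luminescence after adding detection reagent.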
Sm TGR inh: qHTS Assay for the Inhibitors of Schistosoma Mansoni Peroxiredoxins | AID 485364, 2010 | 3% of 360,000 active | Potency, µM (titrated, usually from 114 µM), most hits filed as inhibitors | purified TGR, DTNB reduction, TNB absorbance 405 nm; note: nearly all actives have a fitted effect of over 60% in size
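TGR 20 nM + NADPH 100 uM (dispensed conc.), cpd preinc 15 min RT; start with NADPH (500 uM addition) then DTNB (15 mM addition). Kinetic TNB absorbance, 405 nm filter. Four-parameter Hill fit across titration.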
SARS PLpro yeast: qHTS of Yeast-based Assay for SARS-CoV PLP; S. cerevisiae expressing SARS-CoV PLpro, growth rescue; Potency, µM (doses to about 32.9 µM), hits mostly activators; 0.19% of 330,000 active; calls by dose curve; note: nearly all actives have a fitted effect of over 55% in size
Pf growth 96h: Primary qHTS for delayed death inhibitors of the malarial parasite plastid, 96 hour incubation. AID 504834, 2011. 6.9% of 320,000 active. P. falciparum luciferase reporter growth, 96 h. Potency, µM (series often up to 28.7 µM), most hits filed as inhibitors
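Readout is luminescence from an integrated firefly luciferase in P. falciparum. Red cells, 2% hematocrit and 0.05% parasitemia final, were cultured with compound through two parasite generations (96 hours) at 37 C, 5% CO2.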
A number is an active result; n = inactive; u = inconclusive; x = no result shown; [ ] = remark or other dose. Unless noted, calls come from the whole dose curve; as a rule, active = well fitted curve in the direction sought with a large enough effect; inconclusive = small, poorly fitted or top-dose-only effect, or another doubt; inactive = no such curve, though single readings can be large; an effect the other way counts as inactive or inconclusive.

SMILES | Pf growth 48h | Sm TGR inh | SARS PLpro yeast | Pf growth 96h
CCOc1cccc(CNc2ccc(O)cc2)c1OCc1ccc(Cl)cc1Cl | u | u | n | u
COC(=O)c1ccc(OC)c(CN2CCCN(Cc3cc(C)ccc3C)S2(=O)=O)c1 | 14.7µM | n | n | n
CCC(=O)N1CCN(c2ccccc2NC(=O)Cc2ccc(Cl)cc2)CC1 | n | n | n | n
CCC(=O)N1CCCN(S(=O)(=O)c2ccc(C)cc2)C1c1ccc(OC)cc1 (stereo not drawn) | 13µM | n | n | n
O=C(Nc1nc(-c2cc3ccccc3o2)cs1)c1ccc(S(=O)(=O)N2CCCC2)cc1 | n | n | n | 13.1µM
CCOC(=O)c1c(C)[nH]c(C)c1S(=O)(=O)N1CCN(C(=O)c2ccco2)CC1 | n | n | n | n
OCCN(Cc1ccccc1)Cc1ccccc1O | 4.1µM | n | n | u
O=[N+]([O-])c1cc(C(F)(F)F)ccc1NC1CCN(Cc2ccccc2)C1 (stereo not drawn) | n | n | n | u
Oc1cccc(C2c3[nH]c4ccccc4c3CCN2Cc2ccc3c(c2)CCO3)c1 (stereo not drawn) | u | n | n | n
COc1ccc(S(=O)(=O)N2CCOC23CCN(S(=O)(=O)c2cccs2)CC3)cc1 | u | u | n | u
COc1ccc(N2C(=O)NC(=O)/C(=C\c3ccccc3[N+](=O)[O-])C2=O)cc1 | n | 16µM | n | n
COc1cc2nc(Nc3ccc(C)c(Cl)c3)nc(N)c2cc1OC | 0.586µM | n | n | n
O=C(Nc1ccc(N2CCN(C(=O)c3ccccc3)CC2)cc1)c1cccs1 | n | n | n | n
CCCOc1ccc(C2NC(=S)NC(c3ccccc3)=C2C(=O)Nc2ccc(C)cc2)cc1OC (stereo not drawn) | 2.6µM | n | n | n
Cc1ccc(NC(=O)CN(C)C(C)C(=O)Nc2ccc(S(=O)(=O)N3CCCC3)cc2)cc1 (stereo not drawn) | 12µM | n | n | 12µM
CN1CCN(C(=O)CCN2C(=O)/C(=C/c3ccccc3Cl)SC2=S)CC1 | n | n | n | n
COc1ccc(C(=O)Nc2ccc(C(=O)OCC(=O)c3cccc4ccccc34)cc2)cc1 | u | n | n | 13.1µM
COc1cc(C(=O)OCCN2CCOCC2)ccc1O | n | n | n | n
COc1ccc(C2C3=C(Nc4ncnn42)c2ccccc2CC3)cc1OC (stereo not drawn) | u | n | n | u
COc1cccc(CN2CCNC(=O)C2CC(=O)NC2CCCCC2)c1OC (stereo not drawn) | n | 45µM | n | n
O=C1NC(=Nc2ccc(O)cc2)S/C1=C\C=C\c1ccco1 | u | 14µM | n | u
COc1ccc2cc(C(=O)NCc3ccc4c(c3)CCN4C(=O)c3ccc(F)cc3)[nH]c2c1 | x | n | x | x
CCC(=O)N1CCN(c2ccc(Cl)cc2NC(=O)c2ccc([N+](=O)[O-])o2)CC1 | u | n | n | 10.4µM
COc1ccc(S(=O)(=O)N2CCCCC2)cc1NC(=O)Cc1cccs1 | 12µM | n | n | u
Clc1ccc(N/N=C/c2ccncc2)cc1Cl | 2.33µM | n | n | 1.17µM
SMILES | Pf growth 48h | Sm TGR inh | SARS PLpro yeast | Pf growth 96h
COc1ccc(S(=O)(=O)n2nc(-c3ccc(Cl)cc3)cc2N)cc1OC | x | n | n | u
Cc1cc(NCc2ccco2)nc2cc(O)ccc12 | 3.3µM | n | n | 5.2µM
Cc1ccccc1OCC(=O)Nc1ccccc1C(=O)N1CCCCC1 | n | n | n | 10.4µM
COc1c(C)c2c(c(O)c1CC=C(C)CCC(=O)OCCN1CCOCC1)C(=O)OC2 | 9.5µM | x | x | n
COc1ccccc1NS(=O)(=O)/C=C/c1ccccc1 | n | n | n | 8.3µM
CCn1c(C)nnc1SCC(=O)Nc1ccc(Cl)cc1 | n | n | n | n
CC(C)(C)c1ccc(C(=O)Nc2ccc(Cl)cc2)cc1 | n | n | n | n
O=C(NCc1cccnc1)Nc1cccc(C(F)(F)F)c1 | n | n | n | 1.47µM
Cc1ccc(NC(=O)Cn2c(=O)n(Cc3nc(-c4ccccc4)no3)c(=O)c3ccccc32)c(C)c1 | x | n | x | x
CCN(c1cccc(C)c1)S(=O)(=O)c1ccc(N2CCCCS2(=O)=O)cc1 | x | n | x | x
COc1ccc(CN2CCNC(=O)C2CC(=O)NC2CCCCC2)c(OC)c1 (stereo not drawn) | n | n | n | 9.3µM
COc1ccc(/C=C/C(=O)Nc2cc(F)ccc2C)cc1S(=O)(=O)N1CCOCC1 | 15µM | n | n | u
Cc1ccccc1-c1nc(CN2CCCC2c2ccc(F)cc2)c(C)o1 (stereo not drawn) | 10.4µM | u | n | n
Cc1cccc(NC(=O)CNC(=O)c2cccc(-n3cccc3)c2)c1C | n | n | n | n
CCn1c(SCC(=O)NCc2ccco2)nnc1C1CCCC1 | n | 39.8µM | n | n
CCOc1ccc(N2C(=O)c3cccnc3C2Nc2ccc(C)c(C)c2)cc1 (stereo not drawn) | x | n | n | 4.7µM
O=C(c1ccco1)N1CCN(C(=O)C2CC(=O)N(c3ccc(Cl)cc3)C2)CC1 (stereo not drawn) | n | n | n | u
CC(=O)N=c1c(C#N)cc2c(=O)n3ccccc3nc2n1CCCOC(C)C | n | n | n | n
CCn1c(=O)n(-c2ccc(F)cc2)c(=O)c2sc3ccccc3c21 | x | n | x | x
Cc1cc(Cl)c(S(=O)(=O)N2CCCCCC2)cc1OCC(=O)NC1CCCCC1 | x | n | n | 0.0586µM
COc1ccc(CC(=O)Nc2nc3ccccc3[nH]2)cc1 | u | n | n | n
CC(CCc1ccccc1)NC(=O)COC(=O)c1ccc(S(C)(=O)=O)c([N+](=O)[O-])c1 (stereo not drawn) | n | 1.8µM | n | n
Oc1cc2c(cc1CN1CCN(c3ccccc3)CC1)CCC2 | 1.7µM | n | n | 2.6µM
CCCCN(CC)CCCNC(=O)c1ccc2c(c1)N(Cc1ccc(C)cc1)C(=O)c1ccccc1S2 | x | n | x | x
COc1ccc(/C=C/C(=O)NC2CCCCCC2)cc1S(=O)(=O)N1CCOCC1 | u | n | n | 9.3µM
